The term AC50 denotes the concentration giving half of the maximal activity seen.

Molecules are shown by their SMILES. Active and inactive are the calls of the source. How the source made its calls: active means hit-call score of the fitted dose curve at least 0.9, where 1 is the maximum; inactive means score below 0.9.

Tested on in one experiment: not listed separately
Put plainly: ATG_Sox_CIS: Attagene CIS-FACTORIAL HepG2 Assay for human SRY-box transcription factor (SOX) (AID 2282960). Conditions: HepG2 Attagene cis-factorial SOX reporter, mRNA; actives raise or lower the signal. An outline of the steps: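 HepG2 cells transiently transfected with cis-element-driven multiple reporter transcription units, dosed 24 h; reporter mRNA measured by RT-PCR, FAM labelling, HpaI digestion and capillary electrophoresis. Bidirectional fit versus DMSO baseline.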
With `[Cl][Nd]([Cl])[Cl]`, the outcome was inactive.
Still for that read-out and setting: the value for `CC/C=C\C/C=C\C/C=C\CCCCCCCC(=O)O` was “inactive”; that for `CCOC(=O)CC` was “inactive”.
On the same count and under the same terms, to `Nc1ccc(-c2ccc(F)cc2)cc1` belongs “inactive”.
On the same count and under the same terms, to `CC(=O)Oc1ccc(C(C)=O)cc1` belongs “inactive”; to `C=C(C)C(=O)OCC(C)C`, “inactive”.
For `O=C(Nc1ccccc1)c1ccccc1O`, the result was inactive.
`CC(C)c1ccc(C#N)cc1`: the outcome was inactive.
`CCCCCCCCCCC=CC#N`: the compound was called inactive.
Same read-out and setting: the value for `O=C1OC(=O)c2cc(Oc3ccc4c(c3)C(=O)OC4=O)ccc21` was “inactive”; that for `COc1cc(C)ccc1C(C)C` was “inactive”.
Still for that read-out and setting: to `Cc1cccc(N)n1` belongs “inactive”; to `COc1ccc([C@@H]2CC(=O)c3c(O)cc(O[C@@H]4O[C@H](CO[C@@H]5O[C@@H](C)[C@H](O)[C@@H](O)[C@H]5O)[C@@H](O)[C@H](O)[C@H]4O)cc3O2)cc1OC`, “inactive”.
`c1cc(N(CC2CO2)CC2CO2)ccc1OCC1CO1` (configuration not stated): the AC50 was 58.5 µM (active).
On the same count and under the same terms, to `[Cl][Bi]([Cl])([c]1ccccc1)([c]1ccccc1)[c]1ccccc1` belongs 5.6 µM (active).
On to `O=C(O)C(c1ccc(Cl)cc1)c1ccc(Cl)cc1`, for which the compound was classed as inactive.
Still for that read-out and setting: the value for `CC1=Nc2ccc3ccccc3c2C1(C)C` was “inactive”; that for `O=c1c2ccccc2nnn1CCl` was “inactive”.
Take `CN(C)c1ccc(N=Nc2ccccc2C(=O)O)cc1`: the AC50 is 24.9 µM (active).
`S=C(NC1CCCCC1)NC1CCCCC1`: the compound was called inactive.
Same read-out and setting: the value for `COc1cc(NC(=O)CC(C)=O)c(OC)cc1Cl` was “inactive”; that for `O=C(/C=C/C=C/c1ccc2c(c1)OCO2)N1CCCCC1` was “inactive”; that for `CC(C)COC(=O)C=Cc1ccccc1` was “inactive”.
Consider `C=C[Si](OC(C)=O)(OC(C)=O)OC(C)=O`, for which the call was inactive.
Consider `CCCC(=O)OCc1ccccc1`, for which the compound was classed as inactive.
On the same count and under the same terms, the value for `CC(=O)OCC(C)OC(C)=O` (configuration not stated) was “inactive”; that for `Nc1cccc(C(F)(F)F)c1` was “inactive”; that for `Cc1cc(=O)n(-c2ccccc2)n1C` was “inactive”.
The same measure, in the same setting: to `Cc1ccc(N/N=c2\c(=O)cc/c(=N/Nc3ccc(S(=O)(=O)O)cc3)c2=O)c(C)c1` belongs “inactive”.
Same read-out and setting: to `Cc1cc(C)c(C)cc1C` belongs “inactive”; to `CCC(Cc1ccccc1)(C(=O)c1ccc(N2CCOCC2)cc1)N(C)C` (configuration not stated), “inactive”.
On to `Cc1cc(C)c(C)c(C)c1`, for which the compound was classed as inactive.
The same measure, in the same setting: to `CC(C)CC(O)Cc1ccccc1` (configuration not stated) belongs “inactive”; to `C=C(C)C(=O)OCCOc1ccccc1`, “inactive”.
On the same count and under the same terms, the value for `CCCOCCOCCOCCO` was “inactive”; that for `C=CCCCCCCCCC(=O)OCCCC` was “inactive”.

The next experiment deals with Transcription factor Sp1 (Homo sapiens) (UniProt P08047). Kind of experiment: ATG_Sp1_CIS: Attagene CIS-FACTORIAL HepG2 Assay for human Specificity Protein 1 (Sp1) (AID 2282961). Conditions: HepG2 Sp1 cis-reporter transcription, actives raise or lower the signal. An outline of the steps: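 HepG2 cells transiently transfected with multiple reporter transcription units driven by cis-regulatory elements; Sp1-responsive reporter mRNA measured 24 h after dosing by RT-PCR and capillary electrophoresis fluorescence, fitted bidirectionally against DMSO baseline.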
Sequence of Transcription factor Sp1 (Homo sapiens) (P08047 whole entry, looked up): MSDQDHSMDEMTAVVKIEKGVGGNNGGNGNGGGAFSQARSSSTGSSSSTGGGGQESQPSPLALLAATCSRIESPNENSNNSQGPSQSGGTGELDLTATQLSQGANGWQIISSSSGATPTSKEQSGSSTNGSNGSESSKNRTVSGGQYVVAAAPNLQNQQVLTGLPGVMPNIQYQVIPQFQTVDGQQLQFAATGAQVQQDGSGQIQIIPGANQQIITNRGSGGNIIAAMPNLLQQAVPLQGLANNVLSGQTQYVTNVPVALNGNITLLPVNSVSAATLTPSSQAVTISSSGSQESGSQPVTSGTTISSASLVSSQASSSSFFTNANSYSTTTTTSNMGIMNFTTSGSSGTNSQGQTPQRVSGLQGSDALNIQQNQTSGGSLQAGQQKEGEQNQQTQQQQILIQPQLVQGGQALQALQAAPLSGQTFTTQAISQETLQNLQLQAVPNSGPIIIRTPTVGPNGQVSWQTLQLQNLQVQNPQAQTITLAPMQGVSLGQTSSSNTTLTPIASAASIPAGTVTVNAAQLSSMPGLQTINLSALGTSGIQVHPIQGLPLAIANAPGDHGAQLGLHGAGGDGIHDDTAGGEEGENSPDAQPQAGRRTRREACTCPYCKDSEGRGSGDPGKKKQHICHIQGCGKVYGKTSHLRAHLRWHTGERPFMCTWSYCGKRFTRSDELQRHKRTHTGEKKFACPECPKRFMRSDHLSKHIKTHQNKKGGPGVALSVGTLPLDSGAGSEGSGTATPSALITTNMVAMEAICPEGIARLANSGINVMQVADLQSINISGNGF
Regarding `[Cl][Nd]([Cl])[Cl]`, the call was inactive.
On the same count and under the same terms, to `CC/C=C\C/C=C\C/C=C\CCCCCCCC(=O)O` belongs “inactive”.
On to `CCOC(=O)CC`, for which the call was inactive.
Same read-out and setting: the value for `Nc1ccc(-c2ccc(F)cc2)cc1` was “inactive”.
`CC(=O)Oc1ccc(C(C)=O)cc1`: the call was inactive.
On the same count and under the same terms, to `C=C(C)C(=O)OCC(C)C` belongs “inactive”; to `O=C(Nc1ccccc1)c1ccccc1O`, “inactive”; to `CC(C)c1ccc(C#N)cc1`, “inactive”.
Still for that read-out and setting: to `CCCCCCCCCCC=CC#N` belongs “inactive”.
The same measure, in the same setting: the value for `COc1cc(C)ccc1C(C)C` was “inactive”; that for `Cc1cccc(N)n1` was “inactive”.
`O=S(=O)(O)CC(O)CCl` (configuration not stated): the compound was called inactive.
The same measure, in the same setting: the value for `COc1ccc([C@@H]2CC(=O)c3c(O)cc(O[C@@H]4O[C@H](CO[C@@H]5O[C@@H](C)[C@H](O)[C@@H](O)[C@H]5O)[C@@H](O)[C@H](O)[C@H]4O)cc3O2)cc1OC` was “inactive”.
Regarding `c1cc(N(CC2CO2)CC2CO2)ccc1OCC1CO1` (configuration not stated), the AC50 was 56.9 µM (active).
As to `CCCCC(CC)CCC(CC(C)C)OS(=O)(=O)O` (configuration not stated), the result was inactive.
`[Cl][Bi]([Cl])([c]1ccccc1)([c]1ccccc1)[c]1ccccc1`: the outcome was inactive.
For `O=C(O)C(c1ccc(Cl)cc1)c1ccc(Cl)cc1`, the compound was called inactive.
The same measure, in the same setting: to `CC1=Nc2ccc3ccccc3c2C1(C)C` belongs “inactive”.
The same measure, in the same setting: to `O=c1c2ccccc2nnn1CCl` belongs “inactive”.
On to `CN(C)c1ccc(N=Nc2ccccc2C(=O)O)cc1`, for which the AC50 was 40.8 µM (active).
In the case of `S=C(NC1CCCCC1)NC1CCCCC1`, the result was inactive.
On the same count and under the same terms, the value for `COc1cc(NC(=O)CC(C)=O)c(OC)cc1Cl` was “inactive”.
In the case of `O=C(/C=C/C=C/c1ccc2c(c1)OCO2)N1CCCCC1`, the compound was called inactive.
Turning to `CC(C)COC(=O)C=Cc1ccccc1`, the outcome was inactive.
On the same count and under the same terms, to `CCN(CCO)c1cccc(C)c1` belongs “inactive”.
With `C=C[Si](OC(C)=O)(OC(C)=O)OC(C)=O`, the call was inactive.
On the same count and under the same terms, the value for `O=C(Cl)c1cc(C(=O)Cl)cc(C(=O)Cl)c1` was “inactive”.
For `CC(=O)OCC(C)OC(C)=O` (configuration not stated), the call was inactive.
On to `Nc1cccc(C(F)(F)F)c1`, for which the outcome was inactive.
Still for that read-out and setting: the value for `Cc1cc(=O)n(-c2ccccc2)n1C` was “inactive”; that for `Cc1ccc(N/N=c2\c(=O)cc/c(=N/Nc3ccc(S(=O)(=O)O)cc3)c2=O)c(C)c1` was “inactive”; that for `CCC(Cc1ccccc1)(C(=O)c1ccc(N2CCOCC2)cc1)N(C)C` (configuration not stated) was “inactive”.
The same measure, in the same setting: to `Cc1cc(C)c(C)c(C)c1` belongs “inactive”; to `CC(C)CC(O)Cc1ccccc1` (configuration not stated), “inactive”; to `C=C(C)C(=O)OCCOc1ccccc1`, “inactive”.
On the same count and under the same terms, to `CCCOCCOCCOCCO` belongs “inactive”; to `C=CCCCCCCCCC(=O)OCCCC`, “inactive”.

Tested on in a further experiment: not listed separately
Kind of experiment: ATG_SREBP_CIS: Attagene CIS-FACTORIAL HepG2 Assay for human Sterol Regulatory Element Binding (SREBP) (AID 2282962). The note with it: HepG2 Attagene cis-factorial SREBP reporter, mRNA; actives raise or lower the signal. The method in brief:
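mRNA induction of transfected cis-promoter reporters in HepG2 cells, 24 h post-dose. Detection: RT-PCR with 6-FAM-labelled products, HpaI digest, capillary electrophoresis. DMSO served as negative control and baseline.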
As to `[Cl][Nd]([Cl])[Cl]`, the compound was classed as inactive.
The same measure, in the same setting: to `CC/C=C\C/C=C\C/C=C\CCCCCCCC(=O)O` belongs “inactive”; to `CCOC(=O)CC`, “inactive”; to `Nc1ccc(-c2ccc(F)cc2)cc1`, “inactive”.
The same measure, in the same setting: the value for `CC(=O)Oc1ccc(C(C)=O)cc1` was “inactive”.
Still for that read-out and setting: to `C=C(C)C(=O)OCC(C)C` belongs “inactive”; to `O=C(Nc1ccccc1)c1ccccc1O`, “inactive”; to `CC(C)c1ccc(C#N)cc1`, “inactive”.
As to `CCCCCCCCCCC=CC#N`, the compound was called inactive.
Still for that read-out and setting: to `O=C1OC(=O)c2cc(Oc3ccc4c(c3)C(=O)OC4=O)ccc21` belongs “inactive”; to `COc1cc(C)ccc1C(C)C`, “inactive”; to `Cc1cccc(N)n1`, “inactive”.
On the same count and under the same terms, to `O=S(=O)(O)CC(O)CCl` (configuration not stated) belongs “inactive”.
Turning to `COc1ccc([C@@H]2CC(=O)c3c(O)cc(O[C@@H]4O[C@H](CO[C@@H]5O[C@@H](C)[C@H](O)[C@@H](O)[C@H]5O)[C@@H](O)[C@H](O)[C@H]4O)cc3O2)cc1OC`, the compound was called inactive.
Consider `c1cc(N(CC2CO2)CC2CO2)ccc1OCC1CO1` (configuration not stated), for which the AC50 was 68.3 µM (active).
On to `CCCCC(CC)CCC(CC(C)C)OS(=O)(=O)O` (configuration not stated), for which the compound was called inactive.
The same measure, in the same setting: to `[Cl][Bi]([Cl])([c]1ccccc1)([c]1ccccc1)[c]1ccccc1` belongs “inactive”; to `O=C(O)C(c1ccc(Cl)cc1)c1ccc(Cl)cc1`, “inactive”.
Turning to `CC1=Nc2ccc3ccccc3c2C1(C)C`, the AC50 was 100 µM (active).
Take `O=c1c2ccccc2nnn1CCl`: the result was inactive.
Still for that read-out and setting: to `CN(C)c1ccc(N=Nc2ccccc2C(=O)O)cc1` belongs “inactive”.
Same read-out and setting: the value for `S=C(NC1CCCCC1)NC1CCCCC1` was “inactive”.
On the same count and under the same terms, to `COc1cc(NC(=O)CC(C)=O)c(OC)cc1Cl` belongs “inactive”; to `O=C(/C=C/C=C/c1ccc2c(c1)OCO2)N1CCCCC1`, “inactive”.
With `CC(C)COC(=O)C=Cc1ccccc1`, the compound was called inactive.
The same measure, in the same setting: the value for `CCN(CCO)c1cccc(C)c1` was “inactive”.
As for `C=C[Si](OC(C)=O)(OC(C)=O)OC(C)=O`, the call was inactive.
The same measure, in the same setting: the value for `CCCC(=O)OCc1ccccc1` was “inactive”; that for `O=C(Cl)c1cc(C(=O)Cl)cc(C(=O)Cl)c1` was “inactive”.
For the compound `CC(=O)OCC(C)OC(C)=O` (configuration not stated), the outcome was inactive.
On the same count and under the same terms, to `Nc1cccc(C(F)(F)F)c1` belongs “inactive”; to `Cc1ccc(N/N=c2\c(=O)cc/c(=N/Nc3ccc(S(=O)(=O)O)cc3)c2=O)c(C)c1`, “inactive”; to `Cc1cc(C)c(C)cc1C`, “inactive”.
The same measure, in the same setting: the value for `CCC(Cc1ccccc1)(C(=O)c1ccc(N2CCOCC2)cc1)N(C)C` (configuration not stated) was “inactive”; that for `Cc1cc(C)c(C)c(C)c1` was “inactive”; that for `CC(C)CC(O)Cc1ccccc1` (configuration not stated) was “inactive”.
Regarding `C=C(C)C(=O)OCCOc1ccccc1`, the result was inactive.
Same read-out and setting: to `CCCOCCOCCOCCO` belongs “inactive”; to `C=CCCCCCCCCC(=O)OCCCC`, “inactive”.

The values are drawn from PubChem BioAssay (EPA / NIEHS).
